D1 antag = blocks dopamine activation of the human D1 receptor; P21728; hit rate 3.2% among 360,000; activity change, negative = inhibition, % at 10 µM; HEK293 TREx D1 cells, calcium flux, dopamine EC80; stronger effect = lower value; in the data active means activity change below about -30%
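Kinetic fluorescence of a calcium dye serves as the read-out. D1-expressing Hek293 Trex cells, induced overnight at 30 C, are exposed to compound for 180 s before an EC80 dopamine addition, then read 180 s further.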
DRD3 agonist = activates the human D3 dopamine receptor; P35462; D3R DiscoveRx beta-arrestin cells, luminescence, 90 min; max activation, %; hit rate 0.58% among 410,000; in the data active means max activation above about 30%
Target sequence (P35462 whole entry, looked up): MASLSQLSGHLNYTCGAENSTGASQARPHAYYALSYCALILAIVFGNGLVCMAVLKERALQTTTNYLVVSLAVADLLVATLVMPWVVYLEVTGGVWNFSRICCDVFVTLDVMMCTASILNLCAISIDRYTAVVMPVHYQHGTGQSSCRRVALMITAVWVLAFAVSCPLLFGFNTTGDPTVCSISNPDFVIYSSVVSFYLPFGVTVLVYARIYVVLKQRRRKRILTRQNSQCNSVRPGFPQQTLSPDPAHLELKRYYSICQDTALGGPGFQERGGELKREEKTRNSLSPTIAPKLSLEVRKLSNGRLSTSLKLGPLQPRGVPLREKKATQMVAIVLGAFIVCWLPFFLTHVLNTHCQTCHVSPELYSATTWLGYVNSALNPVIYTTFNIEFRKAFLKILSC
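Agonist-mode cell screen: cells plated at 1500/well and incubated overnight at 37 °C, then exposed to library compounds for 90 min at 37 °C. Detection reagent was added for 30–60 min at room temperature, and luminescence was read.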
D1 agonist = agonists of human D1 dopamine receptor; P21728; HEK293 T-REx D1 cells, calcium flux, agonist mode; activation, % at 2 µM; hit rate 1% among 360,000; AID 504660; in the data active means activation above about 30%
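Tetracycline-induced HEK293 TREx D1 cells, force-coupled to calcium signalling, were dye-loaded with a no-wash calcium kit. Compound was pin-added after a 10 s baseline. Fluorescence was read kinetically at 1 cycle/s for 180 s, with calcium rises flagged as agonism.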
D3 antag = blocks the human D3 dopamine receptor; P35462; AID 652054; hit rate 2.5% among 360,000; max response, negative = inhibition, %; D3R cells, DiscoveRx beta-arrestin luminescence, antagonist mode; stronger effect = lower value; in the data active means max response below about -50%; inconclusive means no clear call, values can overlap the other calls
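Cells plated overnight at 1500 cells/well, then exposed to library compounds with dopamine controls for 90 minutes at 37 degrees C. DiscoveRx reagent added for 30–60 minutes at room temperature; luminescence read, quantitative HTS format.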
D1 potentiator = potentiators of human D1 dopamine receptor. potentiation, % at 10 µM. HEK293 TREx D1 cells, calcium flux, dopamine EC20 potentiation. AID 504651. hit rate 0.036% among 360,000; in the data active means potentiation above about 30%
A number is an active result; 0 = inactive; ? = inconclusive; - = no result shown. A selection: hits, their analogues and other compounds. The true share with any hit is near 6%.

SMILES | D1 antag | DRD3 agonist | D1 agonist | D3 antag | D1 potentiator
CCN(CC)CCNC(=O)C(=O)NCC(c1cccnc1)N1CCN(c2ccc(F)cc2)CC1 (configuration not stated) | 0 | 0 | 0 | - | 0
CC(c1nc2ccccc2[nH]1)N(C(=O)C1=NNC(=O)CC1)c1ccccc1 (configuration not stated) | - | 0 | - | 0 | -
Cc1ccccc1C(=O)Nc1ccc(C(=O)N/N=C/c2ccc(O)cc2)cc1 | 0 | 0 | 0 | 0 | 0
Cc1cccc(C)c1NC(=O)/C(C#N)=C/c1ccsc1 | -35 | 0 | 0 | 0 | 0
CCOC(=O)c1cc(C)n(CC2CCC(C(=O)Nc3cccc(Cl)c3)CC2)c1C (configuration not stated) | 0 | 0 | 0 | - | 0
Cc1ccccc1NC(=S)N/N=C/c1ccc(O)cc1O | 0 | 0 | 0 | 0 | 0
c1c(C2CCCCC2)n[nH]c1CN1CCCCC1 | 0 | 0 | 0 | -73 | 0
Cc1nc2ccccc2n1CCCOc1ccccc1 | 0 | 0 | 0 | 0 | 0
COc1cc(SC)ccc1C(=O)N1CCn2c3c(c4cc(C)ccc42)CCCC31 (configuration not stated) | 0 | 0 | 0 | - | 0
C=C(C)COc1ccc(-c2[nH]ncc2Oc2cccc(OC)c2)c(O)c1 | -38.6 | 0 | 0 | -56.5 | 0
Cc1cccc(CS(=O)(=O)c2nnc([C@H](Cc3ccccc3)NC(=O)OC(C)(C)C)o2)c1 | 0 | 0 | 0 | -77 | 0
Cc1c(C(=O)N(Cc2ccccc2F)C2CCS(=O)(=O)C2)oc2ccc(F)cc12 (configuration not stated) | 0 | 0 | 0 | - | 0
COc1ccc(OC(=O)c2cn(-c3cccc(OC)c3)c(=O)c3ccccc23)cc1 | 0 | 0 | 0 | - | 0
CCCCCCCCCCCCCCCCC(C(=O)O)C(O)(CC(=O)O)C(=O)O (configuration not stated) | - | 39.5 | - | - | -
CC(C)(C)c1ccc(C(=O)NNc2ncnc3c2cnn3-c2ccccc2)cc1 | 0 | 0 | 0 | - | 0
O=c1[nH]c2ccc(NCc3ccccc3F)cc2[nH]1 | 0 | 0 | 0 | - | 0
Cc1ccc2c(c1)C1CN(C)CCC1N2S(=O)(=O)c1ccc(C(C)C)cc1 (configuration not stated) | -31.1 | 0 | 0 | 0 | 0
N/C(=N\OC(=O)Oc1ccccc1)c1ccc(Br)cc1 | 0 | 0 | 0 | 0 | 0
COc1ccc(CNC(=O)C2CCN(C(=O)N3CC(C)Oc4ccc(C)cc43)CC2)cc1 (configuration not stated) | 0 | 0 | 0 | - | 0
CCOc1ccc(CN(C)C(=O)CNC(=O)c2ccccc2)cc1 | 0 | 0 | 0 | 0 | 0
CCN(CC)S(=O)(=O)c1ccc2c(c1)N(CC(=O)Nc1c(C)cccc1C)C(=O)CO2 | 0 | 0 | 0 | - | 0
CCOC(=O)C1CCN(C(=O)COC(=O)/C=C/c2cccc(OC)c2OC)CC1 | - | 0 | - | 0 | -
O=C1S/C(=C\c2ccc(N3CCOCC3)o2)C(=O)N1Cc1ccc(F)cc1 | 0 | 0 | 42 | 0 | 0
COc1ccc(CCNC(=O)c2cccc(Nc3nc4ccccc4nc3-n3nc(C)cc3C)c2)cc1OC | 0 | 0 | 0 | - | 0
COc1ccc(C2C(C(C)=O)=C(C)N=c3s/c(=C\c4cc(C)n(C)c4C)c(=O)n32)c(OC)c1 (configuration not stated) | 0 | 0 | 121 | 0 | 0
SMILES | D1 antag | DRD3 agonist | D1 agonist | D3 antag | D1 potentiator
COCCCn1c(=O)c2sccc2n(Cc2cccc(F)c2)c1=O | -36.3 | 0 | 0 | 0 | 0
O=C(N1CCc2ccc(S(=O)(=O)N3CCN(S(=O)(=O)c4ccc5c(c4)OCCO5)CC3)cc2C1)C(F)(F)F | 0 | - | 0 | - | 0
COC(=O)CN(c1cc(Cl)ccc1OC)S(=O)(=O)c1ccc(C)cc1 | 0 | 0 | 0 | 0 | 0
Oc1ccccc1CNCC12CC3CC(CC(C3)C1)C2 | 0 | 0 | 53 | 0 | 0
C=C1C(=O)[C@]23C[C@H]1CCC2[C@@]1(C)C(C[C@@H]3O)[C@](C)(C(=O)OC)CC[C@@H]1OC(C)=O (some centres not stated) | - | 0 | - | -133 | -
Cc1ccc(NC(=O)Nc2ccon2)cc1Cl | -30.8 | 0 | 0 | 0 | 0

From PubChem BioAssay
